High-throughput results (PubChem BioAssay)
A selection: hits, their analogues and other compounds. The true share with any hit is near 10%.
HP1b binding inh = blocks HP1-beta chromodomain binding to methylated histone tails | AlphaScreen HP1-beta / biotin-H3K9me3 peptide binding | P83916 | 390,000 tested, 0.56% active | Potency, µM (titrated, usually from 114 µM), inactives show at the top dose activity change, negative = inhibition, hits mostly inhibitors; further: nearly all actives have a fitted effect of over 70% in size
Target sequence (P83916 whole entry, looked up): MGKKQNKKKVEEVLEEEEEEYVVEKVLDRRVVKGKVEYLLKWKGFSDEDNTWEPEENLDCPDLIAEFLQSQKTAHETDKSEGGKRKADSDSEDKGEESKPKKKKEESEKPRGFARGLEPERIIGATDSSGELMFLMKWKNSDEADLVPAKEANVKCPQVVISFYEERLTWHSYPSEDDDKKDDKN
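Compound inhibition of the preformed complex between 50 nM HP1-beta and 50 nM biotinylated H3K9me3 peptide was read by AlphaScreen. Buffer was PBS pH 7.4 with 0.01% Tween-20. Incubations ran 30 min at room temperature, with 10 ug/mL donor/acceptor beads.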
BAZ2B block = blocks human BAZ2B; Q9UIF8; AlphaScreen BAZ2B-H3K14Ac peptide displacement; Potency, µM (titrated, usually from 114 µM), inactives show at the highest dose activity change, negative = inhibition, actives largely listed as inhibitors; 360,000 tested, 4.4% active; further: on the % scale 0 is the no-effect control and ±100 the full control effect; nearly all actives have a fitted effect of over 60% in size
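In this displacement format the biotinylated H3(5-23) peptide acetylated at Lys14 serves as ligand at 50 nM, with BAZ2B at 50 nM in PBS pH 7.4 containing 0.01% Tween-20. Donor and acceptor beads are 10 ug/mL final.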
JMJD2A Tudor = inhibitors of human JMJD2A Tudor domain | AlphaScreen JMJD2A-Tudor / H3K4me3 peptide binding | Potency, µM (top dose mostly 114 µM), for inactives: at the highest dose activity change, negative = inhibition, hits mostly inhibitors | 390,000 tested, 4.4% active | AID 504339; further: on the % scale 0 is the no-effect control and ±100 the full control effect; nearly all actives have a fitted effect of over 50% in size
GLS inh = glutaminase GLS (human) inhibition | O94925 | GLS enzymatic activity, qHTS titration | Potency, µM (series often up to 45.5 µM), for the others: top-dose activity change, negative = inhibition, most hits filed as inhibitors | 410,000 tested, 0.21% active; further: on the % scale 0 is the no-effect control and ±100 the full control effect
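hKGA; 45 mM KH2PO4 pH 8.2 + 0.02% Tween-20; cpd via pin tool; 1 mM Gln soln; GluOx/HRP/Amplex Red; RT 30 min; fluor. t0 & final.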
G9a inh = blocks human histone lysine methyltransferase G9a | AID 504332 | 350,000 tested, 8.8% active | Potency, µM (highest dose often 102 µM), for the others: at the highest dose activity, negative = inhibition, actives largely listed as inhibitors | G9a H3K9 monomethylation, AlphaScreen, 2 h; further: on the % scale 0 is the no-effect control and ±100 the full control effect; nearly all actives have a fitted effect of over 75% in size
Target sequence (Q96KQ7 913-1193 limits assumed): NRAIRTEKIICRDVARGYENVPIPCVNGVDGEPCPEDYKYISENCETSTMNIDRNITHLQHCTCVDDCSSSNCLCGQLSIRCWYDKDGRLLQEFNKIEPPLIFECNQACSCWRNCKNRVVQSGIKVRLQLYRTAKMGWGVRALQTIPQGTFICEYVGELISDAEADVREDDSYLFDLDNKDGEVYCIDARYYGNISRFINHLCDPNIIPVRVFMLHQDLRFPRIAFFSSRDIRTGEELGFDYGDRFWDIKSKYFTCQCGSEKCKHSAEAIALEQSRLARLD
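Enzyme 20 nM + cpd, 15 min RT; add b-H3K9 pep 500 nM / SAM 20 uM; 2 h RT; anti-H3K9me1 Ab 0.5 ug/mL + SA donor / anti-rabbit acceptor beads 20 ug/mL each, 10 min; AlphaScreen read.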
L3MBTL1 inh = inhibitors of human L3MBTL1; Potency, µM (titrated, usually from 57.1 µM), for inactives: at the highest dose activity, negative = inhibition, actives largely listed as inhibitors; AlphaScreen L3MBTL1–H3K9me1 peptide binding; Q9Y468; 230,000 tested, 0.66% active; further: on the % scale 0 is the no-effect control and ±100 the full control effect; nearly all actives have a fitted effect of over 60% in size
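Displacement of a biotinylated histone H3(1-15) peptide monomethylated at Lys9 (75 nM) from L3MBTL1 (50 nM) was measured by AlphaScreen after a 30 min room-temperature compound incubation; cefsulodin titration served as intraplate control.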
* = called active by the depositor; ? = inconclusive; . = no result given; [ ] = remark or other dose. The call rests on the fitted dose curve; in most records, active means well fitted curve in the direction sought with a large enough effect; inconclusive means small, poorly fitted or top-dose-only effect, or another doubt; inactive means no such curve, though single readings can be large; an effect the other way counts as inactive or inconclusive. Potency means the concentration at half of the fitted maximal effect.

SMILES	HP1b binding inh	BAZ2B block	JMJD2A Tudor	GLS inh	G9a inh	L3MBTL1 inh
N#C/C(C(N)=O)=C1/SC=C(c2ccccc2)N1c1ccccc1	15%	-10%	-6%	-10%	?	-8%
COc1ccc(Cl)cc1NC(=O)CN1CCc2ccccc21	27%	?	-26%	-4%	22µM*	-12%
COc1cc(OC)cc(C(=O)N[C@H](C(=O)Nc2nc3ccc(S(C)(=O)=O)cc3s2)C(C)C)c1	58%	-13%	-8%	-2%	40µM*	.
CCOC(=O)CC1C(=O)NCCN1C(=S)Nc1ccccc1 (configuration not stated)	31%	1%	4%	8%	-17%[59 µM]	-6%
O=C(CSc1nc2c(c(=O)[nH]1)CN(Cc1ccc3c(c1)OCO3)CC2)Nc1cccc(Cl)c1	6%	-12%	-23%	-6%	?	.
Cc1ccc(NC(=O)COc2cccc(/C=C3\SC(=S)N(CCC(=O)O)C3=O)c2)cc1Cl	-5%	45µM*	-32%[11.4 µM]	9%	2%[59 µM]	.
CCN(CC)S(=O)(=O)c1cc(C(=O)Nc2ccccc2[N+](=O)[O-])ccc1Cl	?	?	?	-15%	28µM*	-21%
COC(=O)c1cccc(N2CCCC2=O)c1	19%	-22%	-1%	2%	13%	.
CCc1ccccc1NC(=O)C(=O)NCC(c1cccnc1)N1CCN(c2ccccc2F)CC1 (configuration not stated)	34%	-1%	-2%	-11%	1%[59 µM]	.
O=C(Nc1cccc([N+](=O)[O-])c1)c1ccc2nc(N3C(=O)CCC3=O)sc2c1	7%	?	-24%	.	11µM*	-2%
O=c1c2cc3c(cc2n(Cc2ccccc2)c(=O)n1Cc1nc(-c2ccccc2)no1)OCO3	50%	2%	3%	1%	1%[59 µM]	.
O=C1/C(=C/c2cccc([N+](=O)[O-])c2)CCc2ccccc21	-30%	?	?	6%	?	-13%
CCn1c(-c2cc(-c3ccccc3OC)nc3ccccc23)n[nH]c1=S	22%	-39%	56µM*	4%	2.8µM*	3%
CCOC(=O)c1c(C)oc2c1c1c(c3ccccc32)OCN(Cc2cccnc2)C1	-10%	?	?	17%	?	-3%[11.4 µM]
Nc1ccc(C(=O)Nc2nc3ccccc3s2)cc1	29%	-4%	-20%	0%	-10%[59 µM]	-1%
CCSc1nc2c(c(-c3ccc(C)o3)c1C#N)CCCC2	58%	10%	84%	0%	?	53%
Cc1cccc(-c2ncc(CN3CCN(CC(C)C)C(CCO)C3)cn2)c1 (configuration not stated)	11%	-19%	18µM*	-13%	-4%[59 µM]	4%
C/C(=N\NC(=O)c1cc(O)ccc1O)c1cccc(NC(=O)c2ccc(Cl)cc2)c1	?	?	?	?	16µM*	.
S=C(Nc1ccc(Cl)cc1)c1nc2ccccc2s1	?	?	?	4%	?	-22%
O=C(CC(c1ccccc1)c1ccccc1)Nc1ccc(Cl)cn1	47%	-2%	6%	6%	-5%[59 µM]	.
O=C(Nc1cccs1)Nc1cc(C(F)(F)F)ccc1Cl	35%	-28%	-17%	9%	4%[59 µM]	.
CC(Sc1nc(-c2ccccc2)cc(C(F)(F)F)n1)C(=O)Nc1sc2c(c1C#N)CCC2 (configuration not stated)	-22%	-18%[57.1 µM]	-23%	2%	40µM*	-7%
Cc1ccc(CCNC(=O)c2cc3cc(S(=O)(=O)N4CCCCC4)ccc3n2C)cc1	27%[57 µM]	0%	-2%	2%	7%[59 µM]	.
CCN(CC)c1ccc(NC(=O)c2ccccc2)cc1S(=O)(=O)Nc1ccccc1OC	?	-36%	79µM*	0%	1µM*	-3%
COc1ccccc1-c1noc(CCCC(=O)Nc2cc(C)ccc2C)n1	47%	-27%	12%	-4%	-4%[59 µM]	.
SMILES	HP1b binding inh	BAZ2B block	JMJD2A Tudor	GLS inh	G9a inh	L3MBTL1 inh
O=C(NCCCn1ccnc1)C(=O)NCC(c1ccco1)N1CCN(c2ccccc2)CC1 (configuration not stated)	39%	56µM*	-7%[11.4 µM]	64%	-6%	-21%
COc1ccc(Nc2nc(-c3ccccc3O)nc3ccccc23)cc1	2%	-2%	-7%	-1%	20%[2.33 µM]	.
COc1cc(C2CC(=O)Nc3cc4c(cc32)OCCO4)cc(OC)c1O (configuration not stated)	19%	-13%	-25%	12%	?	.
COCCCNC(=O)CSc1nc2cc3c(cc2c(=O)n1CCCCCC(=O)NCCc1ccc(OC)c(OC)c1)OCO3	18%	0%	-8%	5%	4%[59 µM]	.
COc1ccc(-c2cc(-c3ccccc3)c(C#N)c(SCC(=O)O)n2)cc1	60%	.	2%	0%	.	.
COc1cc(CN2CCc3nc(Nc4ccc5c(c4)OCCO5)ncc3C2)cc(OC)c1OC	-14%	?	?	16%	-17%[12.7 µM]	.
CCCCCc1cc(=O)oc2c(C(CCN3CCCC(C)C3)c3cc(OC)c(OC)c(OC)c3)c(OC)cc(OC)c12 (configuration not stated)	6%	-30%	?	-13%	?	.
COc1ccc(Cn2c(C(=O)O)c(CNCc3ccc(C)o3)c3ccc(OC)cc32)cc1	-24%	?	?	17%	-15%[59 µM]	.
COc1ccc(CNC(=S)Nc2ccc3nc(N4CCOCC4)cc(C)c3c2)cc1	13%	-36%	?	26%	-51%	.
O=C(OCC(=O)N1CCN(C(=O)c2ccco2)CC1)c1ccccc1NCCO	-2%	?	32µM*	38%	4%[0.501 µM]	-20%
CCCCNC(=O)c1ccccc1C(=O)NCCCC	?	4%	14µM*	?	6%[59 µM]	11%
CCOC(=O)c1c2c3c(cccc3[nH]c1=O)C(=O)c1ccccc1-2	22%	-19%	-18%	-2%	56µM*	1%
O=C1Nc2ccccc2N2CCCC12 (configuration not stated)	.	-23%	.	.	20µM*	-21%
OCCC1CCCCN1CC(O)COCc1ccc(Cl)cc1 (configuration not stated)	?	?	22µM*	14%	?	.
CCc1nnc(NC(=O)c2ccc(S(=O)(=O)N3CCc4ccccc4C3)cc2)s1	?	-2%	?	17%	-10%	-17%
CCOc1ccc(S(=O)(=O)Nc2cc(Cl)ccc2OC)c2cccnc12	15%	?	-34%	2%	9%[59 µM]	.
OC(CNCc1ccccc1)COc1ccccc1 (configuration not stated)	34%	3%	-16%	0%	7%[2.33 µM]	7%
Cc1cccc(Nc2nc(NCc3ccco3)c3ccccc3n2)c1	-10%	?	?	0%	18µM*	-3%
Cc1c(CC(=O)NCC(=O)O)c(=O)oc2cc3occ(-c4ccccc4)c3cc12	25%	0%	-12%	4µM*	0%	.
Cc1cc(C)c2c(CN3CCN(Cc4ccccc4)CC3)cc(=O)oc2c1C	16%	?	?	-2%	50µM*	.
COC(=O)c1cccc(Cn2nc(C)c([N+](=O)[O-])c2C)c1	9%	-15%	50µM*	-12%	5%[59 µM]	.
O=C(NNC(=O)C12CC3CC(CC(C3)C1)C2)c1cnccn1	33%	-3%	-1%	7%	3.2µM*	22%
COc1ccc(CCNc2oc(COc3ccccc3F)nc2C#N)cc1OC	?	?	-27%[11.4 µM]	18%	45µM*	-10%
CSc1nsc(SC)c1C(=O)NCCNS(=O)(=O)c1ccc(C)cc1	30%	50µM*	-11%	8%	2.8µM*	7%[11.4 µM]
CCN(CC)C(=O)Cn1c(=O)n(-c2ccc(C)c(C)c2)c(=O)c2c(C)c(C(=O)N(CC)CC)sc21	8%	3%	-21%	-1%	18%[59 µM]	.
